Test [1] concerns the target T1, Aspartate--tRNA(Asp/Asn) ligase (Mycobacterium tuberculosis (strain ATCC 25618 / H37Rv)) (UniProt P9WFW3). Note: in the data most compounds retested in dose-response had high values.
T1 sequence (whole entry): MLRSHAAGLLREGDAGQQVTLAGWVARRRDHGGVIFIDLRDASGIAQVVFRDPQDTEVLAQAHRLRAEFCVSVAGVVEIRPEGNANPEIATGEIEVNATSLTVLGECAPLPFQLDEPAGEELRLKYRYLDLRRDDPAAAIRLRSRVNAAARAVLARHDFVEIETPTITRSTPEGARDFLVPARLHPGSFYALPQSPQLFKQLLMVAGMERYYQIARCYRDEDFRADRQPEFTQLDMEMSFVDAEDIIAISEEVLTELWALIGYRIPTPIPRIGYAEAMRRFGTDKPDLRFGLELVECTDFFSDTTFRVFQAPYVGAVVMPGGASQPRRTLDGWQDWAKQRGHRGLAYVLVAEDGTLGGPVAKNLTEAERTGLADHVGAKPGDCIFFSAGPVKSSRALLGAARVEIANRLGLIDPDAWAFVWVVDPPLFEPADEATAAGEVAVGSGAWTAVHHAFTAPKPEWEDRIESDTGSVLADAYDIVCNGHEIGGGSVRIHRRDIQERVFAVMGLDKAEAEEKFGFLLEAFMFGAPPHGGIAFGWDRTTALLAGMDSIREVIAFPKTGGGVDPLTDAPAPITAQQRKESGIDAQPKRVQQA
Description: Assay for Asp RNA synthetase-1 from Mycobacterium tuberculosis. The format is functional. More on the design: scale not given: direction of the effect not stated beside the values. The following applies: 30 µM.

Test [2] addresses Shiga toxin 2 (Escherichia coli O157:H7) (UniProt P09385+P09386). In words: E. coli 0.157:H7 Shiga Toxin SOP - stx2 screening assay. The format is functional. On the set-up: scale not given: direction of the effect not stated beside the values. Conditions: 30 µM.

With `O=c1ccc(-c2ccccc2F)nn1CCN1CCCS1(=O)=O`, the Percent Effect in test [1] is -1.45%; in test [2], -0.28%.
On the same counts, the results for `O=C1CC(c2ccsc2)c2sc(C(=O)O)c(-c3ccccc3)c2N1` (centres undefined) are 1.95% and 17.4%.
As to `CN(Cc1ccco1)C(=O)CN1CCCC(Cn2cncn2)C1` (centres undefined), the Percent Effect in test [1] is -1.04%; in test [2], -14.6%.
Take `CC(NC(=O)NCCCn1cncn1)c1ccccc1Cl` (centres undefined): the Percent Effect in test [1] is 9.3%; in test [2], -26.7%.
On to `CN1CCOC(CNCc2coc(-c3ccccc3)n2)C1` (centres undefined), for which the Percent Effect is -1.77% in test [1] and -3.88% in test [2].
`Cc1nc(O)c2nnn(C[C@H]3CCCN3C(=O)c3cccc(F)c3)c2n1`: the Percent Effect in test [1] was 2.16%; in test [2], -4.92%.
On the same counts, the results for `CN1C(=O)C[C@@H]2[C@@H]1CCN2C(=O)c1ccc[nH]1` are -4.63% and -6.89%.
As to `CC(C)NC(=O)N1CCN(C(=O)N(C)C)CC2(CC(=O)N(C)C2)C1` (centres undefined), the Percent Effect in test [1] was -7.76%; in test [2], -39.2%.
For the compound `CCn1ncnc1C(C)NC(=O)C1CCN(C(=O)COC)CC1` (centres undefined), the Percent Effect in test [1] stood at 6.73%; in test [2], 11.1%.
The like results for `COc1ccc(OCc2cc(C(=O)N3CCN[C@H](C)C3)n[nH]2)c(Cl)c1` were, in that order, -1.22% and -61%.
As to `CN(Cc1ccncc1)C(=O)Nc1cnn(CC2CCCO2)c1` (centres undefined), the Percent Effect in test [1] is 2.49%; in test [2], -5.44%.
As to `Cc1ncoc1C(=O)N1C[C@H]2CCC[C@@]2(COCC2CCOCC2)C1`, the Percent Effect in test [1] is -1.27%; in test [2], 3.67%.
With `COc1cccc(CN2CCC(c3cc(O)nc(C)n3)C2)c1` (centres undefined), the Percent Effect in test [1] was -3.62%; in test [2] it was -14.1%.
On the same counts, the results for `Cc1cc(C(=O)N2CCCC(c3noc(C)n3)C2)[nH]n1` (centres undefined) are -4.2% and -22.4%.
With `CCCC(C)C(=O)N1CCC(n2cccc2C(=O)OC)CC1` (centres undefined), the Percent Effect is 0.787% in test [1] and -16.1% in test [2].
Regarding `Cc1nc(C)n(CC2CCCN(CCCOc3ccccc3)C2)n1` (centres undefined), the Percent Effect in test [1] was 0.568%; in test [2], 8.48%.
For `Cc1ccc(C(=O)O)cc1S(=O)(=O)Nc1nn(-c2ccccc2)cc1C`, the Percent Effect in test [1] stood at 5.61%; in test [2], 3.87%.

The record behind these values is ChEMBL document CHEMBL3988442, “University of Dundee, Small-Polar-MMV Screening Library” (2021).
